Compound activity: PubChem, National Center for Advancing Translational Sciences (NCATS)
Shown are actives, neighbours in structure and some others; about 2.5% of the full set was active somewhere.
MARV entry inh – qHTS for inhibitors of binding or entry into cells for Marburg Virus | Marburg virus pseudotyped entry inhibition, cell reporter | Potency, µM (top dose mostly 37.8 µM), most hits filed as inhibitors | 1.8% of 300,000 active | AID 540276, 2011; calls by dose curve; tested in HEK293 cells
Lassa entry inh – qHTS for Inhibitors of binding or entry into cells for Lassa Virus. 1.2% of 300,000 active. Lassa virus pseudotype entry inhibition, cell reporter. AID 540256, 2011. Potency, µM (titrated, usually from 37.9 µM), actives largely listed as inhibitors; calls by dose curve; tested in HEK293 cells; note: nearly all actives have a fitted effect of over 50% in size
VACV Venus inh – qHTS for Stage-Specific Inhibitors of Vaccinia Orthopoxvirus: Venus Reporter Primary qHTS. 0.46% of 330,000 active. AID 720580, 2013. Potency, µM (highest dose often 36.5 µM), actives largely listed as inhibitors. Vaccinia virus Venus reporter expression, fluorescence; calls by dose curve; tested in A549 cells; note: nearly all actives have a fitted effect of over 30% in size
VACV mCherry inh – qHTS for Stage-Specific Inhibitors of Vaccinia Orthopoxvirus: mCherry Reporter Primary qHTS; 0.63% of 310,000 active; Potency, µM (series often up to 36.5 µM), most hits filed as inhibitors; Vaccinia virus mCherry reporter infection, fluorescence; calls by dose curve; tested in A549 cells; note: nearly all actives have a fitted effect of over 35% in size
Of the large screens only hits and unclear results are named; the others gave an inactive call.

Nc1ccc(-c2nc3ccc(C(=O)O)cc3s2)cc1	MARV entry inh 0.461µM, Lassa entry inh 0.461µM
Cc1ccc(S(=O)(=O)N2CCCc3cc(NS(=O)(=O)c4ccccc4)ccc32)cc1	Lassa entry inh 10µM (no result: MARV entry inh)
Cc1nc2cc(NC(=O)[C@@H]3C[C@@H](Sc4ccccn4)CN3Cc3ccc4c(c3)OCCO4)ccc2s1	none (no result: MARV entry inh, Lassa entry inh)
C/C=C(/C)C(=O)OC1CC(C)(C)C[C@H]2C3=CC[C@@H]4[C@@]5(C)CCC(O[C@@H]6O[C@@H](C(=O)O)[C@@H](O)C(O[C@@H]7OC[C@H](O)[C@@H](O)[C@@H]7O[C@@H]7OC(CO)C(O)[C@@H](O)[C@@H]7O)C6O[C@@H]6OC(CO)C(O)C(O)C6O)[C@@](C)(CO)[C@@H]5CC[C@]4(C)[C@]3(C)CC(O)[C@@]12CO (stereo partly drawn)	VACV Venus inh 13µM, VACV mCherry inh inconclusive (no result: MARV entry inh, Lassa entry inh)
O=C(N/N=C/c1ccc([N+](=O)[O-])s1)c1cccc(Br)c1	MARV entry inh inconclusive, VACV Venus inh inconclusive, VACV mCherry inh inconclusive
Cn1c(-c2ccccc2)cc(=O)cc1-c1ccccc1	none (no result: MARV entry inh, Lassa entry inh)
Cc1c(-c2ccccn2)c(=O)[nH]n1-c1ccc(F)cc1	MARV entry inh 8.91µM
Cc1ccsc1/C=N\NC(=O)c1n[nH]c2c1CCC2	MARV entry inh 2.8µM, Lassa entry inh 6.3µM, VACV Venus inh inconclusive, VACV mCherry inh inconclusive
CCN(CC)c1ccc(NC(=O)CSc2nc(C3CC3)nc3ccccc23)cc1C	MARV entry inh 4.5µM, Lassa entry inh inconclusive, VACV mCherry inh inconclusive
CCOc1ccccc1C(=O)Nc1ccc2nc(N3CCN(c4ncccn4)CC3)cc(C)c2c1	MARV entry inh 13µM, Lassa entry inh inconclusive (no result: VACV Venus inh, VACV mCherry inh)
C[C@@]12CCC3C(CCC4=CC(=O)CC[C@]43C)C1CCC2O (stereo partly drawn)	none (no result: MARV entry inh, Lassa entry inh)
Cc1nnc(N2CCC(C(=O)NCCc3ccccc3)CC2)c2nn(-c3ccccc3)c(C)c12	none (no result: MARV entry inh)
C=C1C(=O)CC2=C1[C@](Cc1ccc(F)cc1)(C(=O)OC)N(C(=O)c1ccccc1)C2	none (no result: MARV entry inh, Lassa entry inh)
Oc1ccc(Br)cc1-c1ccnn1-c1ccccc1	MARV entry inh 8.9µM, VACV Venus inh inconclusive, VACV mCherry inh inconclusive
O=C(Nc1ccc(NC(=O)C2CCCCC2)nc1)c1ccccn1	MARV entry inh inconclusive, Lassa entry inh inconclusive
CCN(CC)CCNC(=O)c1ccc(NC(C)=O)cc1	MARV entry inh inconclusive
Cc1cc(Cl)cc(C)c1OCCn1ccnc1	MARV entry inh 1.26µM, Lassa entry inh 3.55µM
O=C(NCCc1ccccc1)c1oc2ccccc2c1COc1ccccc1	MARV entry inh inconclusive
Cc1cnc(NC(=O)C2COc3ccccc3O2)s1 (stereo not drawn)	MARV entry inh 7.94µM, Lassa entry inh inconclusive (no result: VACV mCherry inh)
CCN(CC)CCNC(=O)c1ccc(NC(=O)Cc2cccc3ccccc23)cc1	MARV entry inh 11.2µM
COc1ccc(-n2c(CNC(=O)c3cccc4ccccc34)nnc2SC)cc1	none (no result: MARV entry inh, Lassa entry inh)
COc1ccc(C2CC(c3ccccc3)=NN2c2ccc(S(N)(=O)=O)cc2)cc1OC (stereo not drawn)	MARV entry inh inconclusive, Lassa entry inh 11µM, VACV mCherry inh inconclusive
CC(=O)Nc1cc(O)c2nonc2c1O	VACV Venus inh 3.55µM, VACV mCherry inh 11.2µM (no result: MARV entry inh, Lassa entry inh)
COc1ccc(CN2CCCC(C(=O)c3ccc(Cl)cc3)C2)cc1Cn1cccn1 (stereo not drawn)	MARV entry inh 2.8µM, Lassa entry inh 10µM
CCCc1ccc(C(=O)NNC(=O)c2ccc(Cl)cc2)cc1	none
CC(=O)N(C)c1ccc(N=Cc2cc3c(cc2[N+](=O)[O-])OCO3)cc1	none
CCc1cc2c(nc1CC)CCN(CCC(C)=NO[C@@H](C)CN1CCCc3nc(C)c(C)cc31)C2	none (no result: Lassa entry inh, VACV Venus inh, VACV mCherry inh)
O=C1c2ccccc2C(=O)C1c1ccc2ccccc2n1	MARV entry inh inconclusive, Lassa entry inh 5.8µM
Cc1[nH]c2ccc(OC(F)(F)F)cc2c1CCNCc1cccc([N+](=O)[O-])c1	MARV entry inh inconclusive, VACV mCherry inh inconclusive
